Test [1] concerns the target Cytochrome P450 2C19 (Homo sapiens) (UniProt P33261). Put plainly: Cytochrome P450 Family 2 Subfamily C Member 19 (CYP2C19) small molecule antagonists: luciferase reporter qHTS assay (AID 1671197). Further: nearly all actives have a fitted effect of over 65% in size. Put shortly: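 First, compounds are pinned into enzyme-substrate mix and held 10 min at room temperature. Second, NADPH regeneration solution is added and plates incubate 1 h at 37C. Third, detection reagent is added and luminescence read after 20 min.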
(A reporter such as luciferase makes a cellular process visible.)

Test [2] addresses Cytochrome P450 2C9 (Homo sapiens) (UniProt P11712). Put plainly: Cytochrome P450 Family 2 Subfamily C Member 9 (CYP2C9) small molecule antagonists: luciferase reporter qHTS assay (AID 1671198). Further: nearly all actives have a fitted effect of over 50% in size. Put shortly: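 P450-Glo proluciferin substrate with CYP2C9 enzyme; 10 min RT preincubation, then NADPH regeneration 1 h at 37C; luciferin detection reagent 20 min RT, luminescence in relative luminescence units.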

Test [3] has as its target Cytochrome P450 1A2 (Homo sapiens) (UniProt P05177). Put plainly: Cytochrome P450 Family 1 Subfamily A Member 2 (CYP1A2) small molecule antagonists: luciferase reporter qHTS assay (AID 1671199). Further: nearly all actives have a fitted effect of over 50% in size. Put shortly: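 Inhibition of CYP1A2 conversion of proluciferin to luciferin, detected by luminescence. Reaction run 1 h at room temperature with NADPH regeneration after brief compound preincubation.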

The target in test [4] is Voltage-gated inwardly rectifying potassium channel KCNH2 (Homo sapiens) (UniProt Q12809). The test is described as follows: Human Ether-a-go-go-Related Gene (hERG) channel small molecule antagonists: fluorescence cell-based qHTS assay (AID 1671200). Further: nearly all actives have a fitted effect of over 50% in size. Put shortly: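 hERG-U2OS cells plated overnight at 37 C, loaded with FluxOR II dye 1 h at RT in dark; after 10 min, thallium stimulus added. Fluorescence (480/540 nm) read kinetically for 2 min at 1 s intervals.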
Voltage-gated inwardly rectifying potassium channel KCNH2 (Homo sapiens), sequence (Q12809 whole entry, looked up): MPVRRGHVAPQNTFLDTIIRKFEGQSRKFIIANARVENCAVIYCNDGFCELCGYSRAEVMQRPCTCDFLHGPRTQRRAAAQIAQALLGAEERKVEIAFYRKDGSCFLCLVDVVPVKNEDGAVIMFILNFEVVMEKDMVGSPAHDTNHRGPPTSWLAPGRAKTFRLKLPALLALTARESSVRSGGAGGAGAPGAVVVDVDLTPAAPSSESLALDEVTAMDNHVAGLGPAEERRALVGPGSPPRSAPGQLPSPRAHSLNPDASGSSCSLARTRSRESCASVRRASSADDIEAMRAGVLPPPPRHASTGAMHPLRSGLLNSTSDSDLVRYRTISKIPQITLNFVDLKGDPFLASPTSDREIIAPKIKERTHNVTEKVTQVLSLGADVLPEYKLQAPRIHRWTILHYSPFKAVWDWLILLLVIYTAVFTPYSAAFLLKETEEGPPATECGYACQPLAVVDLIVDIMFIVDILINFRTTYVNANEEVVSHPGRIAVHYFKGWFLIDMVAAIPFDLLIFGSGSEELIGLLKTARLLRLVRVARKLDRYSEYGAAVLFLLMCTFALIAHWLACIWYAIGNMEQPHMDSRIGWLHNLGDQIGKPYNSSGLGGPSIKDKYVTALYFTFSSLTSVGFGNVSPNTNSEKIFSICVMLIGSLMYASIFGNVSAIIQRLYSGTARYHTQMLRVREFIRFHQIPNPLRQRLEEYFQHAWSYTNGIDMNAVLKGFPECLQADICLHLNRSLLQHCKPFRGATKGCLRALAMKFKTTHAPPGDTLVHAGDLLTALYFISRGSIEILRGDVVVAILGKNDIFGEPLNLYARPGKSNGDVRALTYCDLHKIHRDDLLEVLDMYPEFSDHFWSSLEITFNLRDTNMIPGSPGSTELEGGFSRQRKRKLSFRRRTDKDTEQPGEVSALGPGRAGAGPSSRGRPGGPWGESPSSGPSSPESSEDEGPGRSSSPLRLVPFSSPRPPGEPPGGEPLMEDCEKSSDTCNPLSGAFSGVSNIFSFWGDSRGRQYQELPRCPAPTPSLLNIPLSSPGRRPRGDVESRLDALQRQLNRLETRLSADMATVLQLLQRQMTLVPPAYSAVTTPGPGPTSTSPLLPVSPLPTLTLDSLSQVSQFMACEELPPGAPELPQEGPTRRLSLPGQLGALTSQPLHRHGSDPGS
A general note: The hERG channel carries a current that helps repolarise heart muscle cells.

In PubChem BioAssay (Tox21) one finds Potency data, which are given here for eleven compounds.

Structures are written as SMILES. Inconclusive results are not listed. The source made the active and inactive calls. The call rests on the fitted dose curve; in most records, active means well fitted curve in the direction sought with a large enough effect in the repeat runs; inconclusive means weak or mixed curves; inactive means no such curve, though single readings can be large; an effect the other way counts as inactive or inconclusive.
Potency means the concentration at half of the fitted maximal effect.

Cytochrome P450 2C9 (Homo sapiens), sequence (P11712 whole entry, looked up): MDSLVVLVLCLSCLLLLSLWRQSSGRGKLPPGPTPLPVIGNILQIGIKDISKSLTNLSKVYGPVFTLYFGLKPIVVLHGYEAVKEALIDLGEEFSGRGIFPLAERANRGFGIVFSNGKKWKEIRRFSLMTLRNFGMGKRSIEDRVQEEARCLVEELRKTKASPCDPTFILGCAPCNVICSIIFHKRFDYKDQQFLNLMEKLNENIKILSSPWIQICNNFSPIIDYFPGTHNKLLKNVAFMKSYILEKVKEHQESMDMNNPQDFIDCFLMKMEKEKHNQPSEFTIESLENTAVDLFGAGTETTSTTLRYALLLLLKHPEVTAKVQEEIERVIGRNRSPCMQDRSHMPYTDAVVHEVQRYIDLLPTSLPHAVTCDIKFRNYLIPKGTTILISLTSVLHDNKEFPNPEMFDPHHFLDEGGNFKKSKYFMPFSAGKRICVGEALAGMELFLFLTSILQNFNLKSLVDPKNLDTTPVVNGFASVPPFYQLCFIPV
Cytochrome P450 2C19 (Homo sapiens), sequence (P33261 whole entry, looked up): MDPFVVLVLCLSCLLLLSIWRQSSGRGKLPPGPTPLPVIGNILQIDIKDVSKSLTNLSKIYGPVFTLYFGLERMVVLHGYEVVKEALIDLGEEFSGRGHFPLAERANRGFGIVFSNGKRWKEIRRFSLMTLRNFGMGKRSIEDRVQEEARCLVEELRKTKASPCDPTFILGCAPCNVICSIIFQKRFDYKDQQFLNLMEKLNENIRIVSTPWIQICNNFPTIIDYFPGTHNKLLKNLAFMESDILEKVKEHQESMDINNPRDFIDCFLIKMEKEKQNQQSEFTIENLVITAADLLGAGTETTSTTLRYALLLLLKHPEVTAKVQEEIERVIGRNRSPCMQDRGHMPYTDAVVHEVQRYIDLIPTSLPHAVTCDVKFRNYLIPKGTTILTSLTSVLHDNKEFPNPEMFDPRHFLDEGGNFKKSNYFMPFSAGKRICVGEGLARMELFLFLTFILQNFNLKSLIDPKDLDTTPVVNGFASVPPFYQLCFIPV
Cytochrome P450 1A2 (Homo sapiens), sequence (P05177 whole entry, looked up): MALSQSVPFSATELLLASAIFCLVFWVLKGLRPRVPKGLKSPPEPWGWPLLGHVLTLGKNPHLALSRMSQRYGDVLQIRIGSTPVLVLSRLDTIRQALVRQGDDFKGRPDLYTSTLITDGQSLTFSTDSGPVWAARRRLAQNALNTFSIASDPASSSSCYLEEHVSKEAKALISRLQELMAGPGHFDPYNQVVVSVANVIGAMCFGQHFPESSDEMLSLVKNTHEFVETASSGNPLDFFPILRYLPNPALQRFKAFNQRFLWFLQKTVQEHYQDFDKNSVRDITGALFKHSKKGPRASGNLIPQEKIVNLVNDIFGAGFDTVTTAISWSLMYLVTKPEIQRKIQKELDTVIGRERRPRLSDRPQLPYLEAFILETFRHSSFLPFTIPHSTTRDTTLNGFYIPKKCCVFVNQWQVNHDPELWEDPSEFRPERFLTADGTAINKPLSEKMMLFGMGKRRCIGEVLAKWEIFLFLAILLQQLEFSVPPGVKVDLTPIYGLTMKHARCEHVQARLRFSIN

Regarding `CCOC(=O)C(F)(F)F`, the Potency result in test [1], in test [2], in test [3] and in test [4] was “inactive” in each case.
Consider `COc1ccc2cccc(CCNC(C)=O)c2c1`, for which the Potency in test [1] is 34.7 µM (active); in test [2], 15.5 µM (active); in test [3] it was 4.9 µM (active). Further, the Potency result in test [4] was “inactive”.
For `COc1cc2c(cc1OC)C(C(C(=O)N(CCc1ccc(OC)c(OC)c1OC)CCc1ccc(OC)c(OC)c1OC)c1ccccc1)=NCC2` (centres undefined), the Potency in test [1] was 12.3 µM (active); in test [2], 11 µM (active). Besides, the Potency result in test [3] is “inactive”.
Consider `Nc1ccc(N)c2c1C(=O)c1ccccc1C2=O`, for which the Potency was 22.4 µM (active) in test [1], 12.6 µM (active) in test [2] and 0.399 µM (active) in test [3]. Also, the Potency entry in test [4] was “inactive”.
On to `CCN(CC)c1ccc(C(=C2C=CC(=[N+](CC)CC)C=C2)c2cc(S(=O)(=O)O)ccc2S(=O)(=O)[O-])cc1`, for which the Potency in test [1] is 12.3 µM (active); in test [2] it was 15.5 µM (active); in test [3], 17.4 µM (active). Further, the Potency result in test [4] is “inactive”.
As to `CNCCCN1c2ccccc2CCc2ccccc21`, the Potency entry in test [1], in test [2] and in test [3] was “inactive” throughout.
Regarding `COc1cc2nc(Cl)nc(N)c2cc1OC`, the Potency entry in test [1], in test [2] and in test [4] was “inactive” each time. Besides, the Potency in test [3] was 2.75 µM (active).
On to `CCCCC(CC)CN1C(=O)C2C3C=CC(C3)C2C1=O` (centres undefined), for which the Potency in test [1] was 3.56 µM (active); in test [2] it was 7.96 µM (active); in test [3], 17.8 µM (active).
Take `O=C1[C@H]2CCCC[C@H]2C(=O)N1CCCCN1CCN(c2nsc3ccccc23)CC1`: the Potency result in test [1], in test [2] and in test [3] was “inactive” each time. For the same compound, the Potency in test [4] was 8.49 µM (active).
`Cc1cccc(C)c1OCC(=O)N[C@@H](Cc1ccccc1)[C@@H](O)C[C@H](Cc1ccccc1)NC(=O)[C@H](C(C)C)N1CCCNC1=O`: the results for the Potency in test [1] and in test [2] were 21.9 µM (active) and 13.8 µM (active), respectively. Also, the Potency entry in test [3] is “inactive”.
For the compound `COc1ccnc(CS(=O)c2nc3ccc(OC(F)F)cc3[nH]2)c1OC` (centres undefined), the Potency in test [1] is 13.8 µM (active); in test [2] it was 34.7 µM (active); in test [3] it was 17.4 µM (active).
